Reference: PubChem BioAssay AID1159580 (chemical genetic matrix, 2015)
In all, about 5,500 compounds went through this assay and about 2,000 (36%) were called active. About 18% were inconclusive and are not listed. No stated cut-off is given here; in the data, active means normalized growth mostly below about 0.91 (no sharp cut-off); inconclusive means no clear call, values can overlap the other calls; inactive means mostly above about 0.92. The list shows a part of the results.

Test: chemical genetic growth profiling, strain panel (AID 1159580);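 further: tested at 20 µM; growth read once vehicle control cultures reached saturation at 30 °C; 1 = growth at the plate median or of vehicle wells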
Details: growth OD

Measured: normalized growth

CO[C@H]1[C@H](O)[C@H](O[C@H]2CC[C@]3(C)C4CC[C@]5(C)C(C6=CC(=O)OC6)CC[C@]5(O)C4CC[C@@H]3C2)O[C@@H](C)[C@@H]1O (some centres undefined)
inactive: S. cerevisiae deletion strains, locus YJR043C, strain POL32, stronger effect = lower value 1.02 | S. cerevisiae deletion strains, locus YJR075W, strain HOC1, stronger effect = lower value 1.02 | S. cerevisiae deletion strains, locus YKL009W, strain mrt4, stronger effect = lower value 0.996 | S. cerevisiae deletion strains, locus YKL068W, stronger effect = lower value 1 | S. cerevisiae deletion strains, locus YKL085W, strain MDH1 (second series), stronger effect = lower value 1.01 | S. cerevisiae deletion strains, locus YKL085W, strain MDH1, stronger effect = lower value 1.01 | S. cerevisiae deletion strains, locus YKL160W, strain elf1, stronger effect = lower value 0.989 | S. cerevisiae deletion strains, locus YKL190W, strain CNB1, stronger effect = lower value 1.01 | S. cerevisiae deletion strains, locus YKR001C, strain vps1, stronger effect = lower value 0.992 | S. cerevisiae deletion strains, locus YKR026C, strain gcn3, stronger effect = lower value 0.995 | S. cerevisiae deletion strains, locus YKR091W, strain srl3, stronger effect = lower value 0.995 | S. cerevisiae deletion strains, locus YLL001W, strain dnm1, stronger effect = lower value 0.999 | S. cerevisiae deletion strains, locus YLL026W, stronger effect = lower value 1 | S. cerevisiae deletion strains, locus YLL041C, strain sdh2, stronger effect = lower value 1.01 | S. cerevisiae deletion strains, locus YLR027C, strain aat2, stronger effect = lower value 0.999 | S. cerevisiae deletion strains, locus YLR039C, strain RIC1, stronger effect = lower value 1.02 | S. cerevisiae deletion strains, locus YLR058C, strain SHM2, stronger effect = lower value 1.02 | S. cerevisiae deletion strains, locus YLR102C, strain apc9, stronger effect = lower value 1 | S. cerevisiae deletion strains, locus YLR221C, strain rsa3, stronger effect = lower value 1.01 | S. cerevisiae deletion strains, locus YLR258W, strain gsy2, stronger effect = lower value 1 | S. cerevisiae deletion strains, locus YLR262C, strain YPT6 (second series), stronger effect = lower value 1.01 | S. cerevisiae deletion strains, locus YLR262C, strain YPT6, stronger effect = lower value 1.01 | S. cerevisiae deletion strains, locus YLR268W, strain sec22, stronger effect = lower value 1.02 | S. cerevisiae deletion strains, locus YLR320W, strain mms22, stronger effect = lower value 1.01 | S. cerevisiae deletion strains, locus YLR330W, strain CHS5, stronger effect = lower value 1.02 | S. cerevisiae deletion strains, locus YLR342W, strain FKS1 (second series), stronger effect = lower value 1.06 | S. cerevisiae deletion strains, locus YLR342W, strain FKS1, stronger effect = lower value 1 | S. cerevisiae deletion strains, locus YLR357W, strain rsc2, stronger effect = lower value 0.992 | S. cerevisiae deletion strains, locus YLR370C, strain arc18, stronger effect = lower value 1 | S. cerevisiae deletion strains, locus YLR371W, strain rom2, stronger effect = lower value 1.02 | S. cerevisiae deletion strains, locus YLR384C, strain iki3, stronger effect = lower value 0.991 | S. cerevisiae deletion strains, locus YLR418C, strain cdc73, stronger effect = lower value 1.03 | S. cerevisiae deletion strains, locus YML016C, strain PPZ1, stronger effect = lower value 1.01 | S. cerevisiae deletion strains, locus YML032C, strain rad52, stronger effect = lower value 1 | S. cerevisiae deletion strains, locus YML120C, strain ndi1, stronger effect = lower value 1.03 | S. cerevisiae deletion strains, locus YML124C, strain tub3, stronger effect = lower value 1.01 | S. cerevisiae deletion strains, locus YMR058W, strain fet3, stronger effect = lower value 1.02 | S. cerevisiae deletion strains, locus YMR078C, strain ctf18, stronger effect = lower value 1.01 | S. cerevisiae deletion strains, locus YMR125W, strain sto1, stronger effect = lower value 0.981 | S. cerevisiae deletion strains, locus YMR129W, stronger effect = lower value 1.01 | S. cerevisiae deletion strains, locus YMR205C, strain PFK2, stronger effect = lower value 1 | S. cerevisiae deletion strains, locus YMR223W, strain ubp8, stronger effect = lower value 0.994 | S. cerevisiae deletion strains, locus YMR231W, strain pep5, stronger effect = lower value 1 | S. cerevisiae deletion strains, locus YMR263W, strain SAP30, stronger effect = lower value 1.01 | S. cerevisiae deletion strains, locus YMR307W, strain GAS1, stronger effect = lower value 1.06 | S. cerevisiae deletion strains, locus YNL067W, strain RPL9B, stronger effect = lower value 1.02 | S. cerevisiae deletion strains, locus YNL071W, strain lat1, stronger effect = lower value 0.996 | S. cerevisiae deletion strains, locus YNL128W, strain TEP1, stronger effect = lower value 1.04 | S. cerevisiae deletion strains, locus YNL153C, strain GIM3, stronger effect = lower value 1.02 | S. cerevisiae deletion strains, locus YNL209W, strain ssb2, stronger effect = lower value 0.985 | S. cerevisiae deletion strains, locus YNL233W, strain BNI4, stronger effect = lower value 1.02 | S. cerevisiae deletion strains, locus YNL248C, strain rpa49, stronger effect = lower value 0.991 | S. cerevisiae deletion strains, locus YNL250W, strain rad50, stronger effect = lower value 1 | S. cerevisiae deletion strains, locus YNL271C, strain bni1, stronger effect = lower value 1.01 | S. cerevisiae deletion strains, locus YNL298W, strain CLA4, stronger effect = lower value 0.999 | S. cerevisiae deletion strains, locus YNL307C, strain MCK1, stronger effect = lower value 1.02 | S. cerevisiae deletion strains, locus YNL322C, strain KRE1 (second series), stronger effect = lower value 0.989 | S. cerevisiae deletion strains, locus YNL322C, strain KRE1, stronger effect = lower value 1.01 | S. cerevisiae deletion strains, locus YNR049C, strain mso1, stronger effect = lower value 1 | S. cerevisiae deletion strains, locus YNR052C, strain pop2, stronger effect = lower value 1 | S. cerevisiae deletion strains, locus YOL006C, strain TOP1, stronger effect = lower value 1.06 | S. cerevisiae deletion strains, locus YOL012C, strain htz1 1.19 | S. cerevisiae deletion strains, locus YOL147C, strain pex11, stronger effect = lower value 1.01 | S. cerevisiae deletion strains, locus YOR001W, strain rrp6, stronger effect = lower value 1.02 | S. cerevisiae deletion strains, locus YOR061W, strain CKA2, stronger effect = lower value 1.01 | S. cerevisiae deletion strains, locus YOR069W, strain VPS5, stronger effect = lower value 1.01 | S. cerevisiae deletion strains, locus YOR070C, strain gyp1, stronger effect = lower value 1.01 | S. cerevisiae deletion strains, locus YOR080W, strain dia2, stronger effect = lower value 1 | S. cerevisiae deletion strains, locus YOR083W, strain WHI5, stronger effect = lower value 0.955 | S. cerevisiae deletion strains, locus YOR106W, strain vam3, stronger effect = lower value 0.984 | S. cerevisiae deletion strains, locus YOR136W, strain idh2, stronger effect = lower value 1.01 | S. cerevisiae deletion strains, locus YOR144C, strain elg1, stronger effect = lower value 1.01 | S. cerevisiae deletion strains, locus YOR184W, strain ser1, stronger effect = lower value 1.01 | S. cerevisiae deletion strains, locus YOR265W, strain rbl2, stronger effect = lower value 1.01 | S. cerevisiae deletion strains, locus YOR270C, strain vph1, stronger effect = lower value 0.97 | S. cerevisiae deletion strains, locus YOR290C, strain snf2, stronger effect = lower value 1.01 | S. cerevisiae deletion strains, locus YOR316C, strain cot1, stronger effect = lower value 1 | S. cerevisiae deletion strains, locus YPL051W, strain arl3, stronger effect = lower value 0.994 | S. cerevisiae deletion strains, locus YPL055C, strain LGE1, stronger effect = lower value 1 | S. cerevisiae deletion strains, locus YPL078C, strain atp4, stronger effect = lower value 0.989 | S. cerevisiae deletion strains, locus YPL106C, strain sse1, stronger effect = lower value 0.959 | S. cerevisiae deletion strains, locus YPL240C, strain hsp82, stronger effect = lower value 0.998 | S. cerevisiae deletion strains, locus YPL241C, strain CIN2, stronger effect = lower value 1.01 | S. cerevisiae deletion strains, locus YPR119W, strain clb2, stronger effect = lower value 0.996 | S. cerevisiae deletion strains, locus YPR141C, strain kar3, stronger effect = lower value 1 | S. cerevisiae deletion strains, locus YPR163C, strain tif3, stronger effect = lower value 1.01 | S. cerevisiae deletion strains, locus YPR167C, strain met16, stronger effect = lower value 0.998 | S. cerevisiae deletion strains, strain wtn01, stronger effect = lower value 1 | S. cerevisiae strains, strain wild type, stronger effect = lower value 1.02
